# TDP1 cell noCPT: qHTS for Inhibitors of human tyrosyl-DNA phosphodiesterase 1 (TDP1): qHTS in cells in absence of CPT | DT40 Tdp1-/- hTDP1 cells, no CPT, ATP luminescence, 48 h | Potency, µM (doses to about 46.2 µM), most hits filed as inhibitors | hit rate 15% among 420,000; note: nearly all actives have a fitted effect of over 55% in size
#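 Growth of hTDP1-complemented DT40 Tdp1-knockout cells is measured by ATP luminescence after at least 48 hr compound exposure at 37 °C, with DMSO substituting for the 20 nM CPT used in the parallel screen.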
# IL-1B inflam inh: inflammasome signaling inhibition, IL-1 beta readout. THP-1 LPS/ATP IL-1B secretion, AlphaLISA, 16 h; stronger effect = lower value. activity change, % at 57.5 µM. hit rate 4.7% among 360,000. AID 743279; in the data active = activity change below about -50%; inconclusive = mostly about -30% to -49%
#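 Secreted IL-1B measured by AlphaLISA bead assay after 16 h compound exposure of THP-1 cells; compounds (final up to 57.5 uM) added 1 h before LPS (250 ng/mL) and ATP (1.25 mM) stimulation; lower signal means less secretion.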
# HT1080-NT tox: kills 2HG-producing HT-1080-NT fibrosarcoma cells | HT-1080-NT fibrosarcoma viability, CellTiter-Glo ATP luminescence, 48 h | hit rate 1.6% among 360,000 | Potency, µM (top dose mostly 46.1 µM), most hits filed as cytotoxic | AID 686970;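 note: NT is the 2HG producing partner of a matched IDH1 knockdown line; nearly all actives have a fitted effect of over 55% in size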
#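 Viability by CellTiter-Glo luminescence after 48 h compound exposure at 37C of HT-1080-NT cells (750/well, RPMI, 5% FBS). % activity scaled between DMSO wells and medium-only wells, then curve-fitted and categorized by curve class.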
# TDP1 cell CPT: DT40-hTDP1 cell growth loss with CPT | AID 686979 | hit rate 12% among 420,000 | chicken DT40 Tdp1-/-;hTDP1 cells + 20 nM CPT, ATP luminescence, 48 h | Potency, µM (highest dose often 46.2 µM), most hits filed as inhibitors; note: nearly all actives have a fitted effect of over 55% in size
#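 Cell growth measured by CellTiter-Glo luminescence after a minimum 48 h, 37 C compound exposure with 20 nM CPT in Tdp1-knockout DT40 cells stably expressing hTDP1, seeded 400/well; qHTS titration format.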
# HT1080 IDH1KD tx: HT-1080 IDH1 knockdown cell toxicity (counter line); HT-1080 IDH1 knockdown viability, ATP luminescence, 48 h; Potency, µM (series often up to 46.1 µM), hits mostly cytotoxic; hit rate 2% among 360,000
#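 Knockdown cells (IDH1KD HT-1080) received compounds 2 h after plating at 750 cells/well and were kept 48 h at 37 °C in 5% FBS RPMI. A CellTiter-Glo luminescence read gave % activity for curve fitting.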
# Numbers stand for hits; – = inactive; ? = inconclusive; · = not tested or not shown; [ ] = remark or other dose. An excerpt weighted towards active compounds, which were near 19% of everything screened. Unless noted, calls come from the whole dose curve; as a rule, active = well fitted curve in the direction sought with a large enough effect; inconclusive = small, poorly fitted or top-dose-only effect, or another doubt; inactive = no such curve, though single readings can be large; an effect the other way counts as inactive or inconclusive.
SMILES,TDP1 cell noCPT,IL-1B inflam inh,HT1080-NT tox,TDP1 cell CPT,HT1080 IDH1KD tx
COc1cccc(CN(C)C(=O)c2ccc(NC(=O)CC3SC(N4CCCCC4)=NC3=O)cc2)c1OC (centres undefined),–,–,–,–,–
COc1ccc(-c2cc(NC(C)=O)c3ncc(-c4cccc(C(C)=O)c4)n3c2)cc1OC,21µM,?,–,21µM,?
Cc1cccc(C(=O)Nc2ccc(OCc3cc(=O)n4c5c(sc4n3)CCCC5)cc2)c1,–,·,·,–,·
COc1ccc(S(=O)(=O)N2CCC[C@H]2C(=O)N2CCC[C@H]2C(=O)NCc2ccc(F)cc2F)cc1C,18.4µM,–,?,?,?
C=CCn1nc(C(=O)Nc2ccc(OC)cc2)cc1-c1sc(NC(=O)c2ccccc2)nc1C,?,–,–,18µM,–
Cn1c(CSCCOc2ccccc2)n[nH]c1=S,16.4µM,–,–,–,–
COc1cc(CCNc2ccc3nnc(-c4ccccc4)n3n2)cc(OC)c1OC,10µM,–,–,16µM,–
CSc1oc(-c2ccc(F)cc2)nc1S(=O)(=O)c1ccccc1,–,–,–,–,–
COc1cccc(C(=O)N2CCN(C3CCN(Cc4ccccc4)CC3)CC2)c1OC,–,–,–,–,–
O=C(O)CCc1ccc(S(=O)(=O)Nc2cc(C(F)(F)F)ccc2N2CCCC2)cc1,–,–,–,–,–
O=C(CN1CCN(c2ccc([N+](=O)[O-])cc2)CC1)c1ccccc1,?,–,–,?,–
NC(=O)c1ccc(NC(=O)C2CCN(S(=O)(=O)Cc3ccccc3)CC2)cc1,–,·,·,–,·
Cc1cccc(-n2c(SCC(=O)N3CCCC3)nc3n[nH]c(C)c3c2=N)c1,?,–,–[9.24 µM],?,–
COc1ccccc1C1CC(=O)NC(C)=C1C(=O)OCC1CCCO1 (centres undefined),–,–,–,–,–
COC(=O)[C@]12CCCCC=C1N(CCC1=CCCCC1)C(=O)[C@H](CC(=O)N1CCCCC1)C2,23µM,–,–,18µM,–
S=c1nc(COc2ccccc2)[nH]c2ccccc12,?,–,–,?,–
CC(C)(C)c1ccc(C(=O)N2CCC(c3nc4ccccc4o3)CC2)cc1,15µM,·,·,21µM,·
COC(=O)[C@@H]1CCCN1Cc1ccc2c(c1)CN(Cc1ccc(OC)c(C)c1)CCO2,–,·,·,–[9.04 µM],·
COc1cccc(/C=N/Nc2nnc(C)n2N)c1OCc1ccccc1Cl,23.1µM,–,–,?,–
CC1(C)C(N(O)C(=O)Nc2ccc(Cl)cc2)N(c2ccc(Cl)cc2)C(=O)N1CC(=O)NN (centres undefined),–,-53,–,–,?
COc1cc(C(C)=O)ccc1OCC(=O)Nc1ccc2nc(C)sc2c1,?,–,–,–,–
CCc1nn2c(=O)cc(COC(=O)c3cccc(NC(=O)c4cccs4)c3)nc2s1,15µM,·,·,?,·
Oc1ccc(C=NNC(=S)Nc2cccnc2)nc1,21µM,–,?,16µM,?
COc1cc(OC)c2c(-c3cccc(-c4ccc(C(C)=O)cc4)c3)cc(=O)oc2c1,0.92µM,–,5.17µM,1.16µM,3.26µM
COC(=O)c1cc(Cl)cc2c(C)c(C3(O)CCCCC3)[nH]c12,20.6µM,–,–,?,–
SMILES,TDP1 cell noCPT,IL-1B inflam inh,HT1080-NT tox,TDP1 cell CPT,HT1080 IDH1KD tx
COc1ccc(N2CCN(C(=O)c3cc(NC(C)=O)c4c(c3)ncn4CCc3ccccn3)CC2)cc1,–,·,·,–,·
Cc1ccc(S(=O)(=O)N2C[C@H]3C(=O)C[C@@H](c4ccccc4)N(S(=O)(=O)c4ccccc4[N+](=O)[O-])[C@H]3C[C@H]2c2ccccc2)cc1,–,–,–,–,–
CCc1nnc(NC(=O)c2ccc3c(c2)C(=O)N(CC)C3=O)s1,–,–,–,–,–
Cc1cc(N)n2nc(-c3ccccc3)cc2n1,?,-71.8,?,–,?
C=CCn1c(SCc2c(C)noc2C)nc2sc3c(c2c1=O)CCCC3,?,–,–[9.24 µM],18µM,?
CCCNC(=O)CCCN1C(=O)c2ccccc2Sc2ncccc21,–,–,–,–,–
COc1ccc(/C=C/C(=O)OCC(=O)NC2CCCCC2C)c(OC)c1 (centres undefined),–,–,–,–,–
COC(=O)c1scc(-c2ccc(C)cc2)c1S(=O)(=O)N1CCN(c2ccccc2F)CC1,18µM,·,·,13µM,·
CCSc1nc(-c2ccccc2)nc(C(Cl)Cl)n1,8.2µM,–,?,1.84µM,?
CCCN(CCC)S(=O)(=O)c1ccc(N2CCCC2=O)c([N+](=O)[O-])c1,–,–,–,?,–
C=CCc1cc(/C=N/n2cnnc2)cc(OCC)c1O,?,–,–,–,–
O=C(Nc1nc(=O)c2ccccc2s1)c1ccc(F)cc1,–,-99.3,15.8µM,–,1.41µM
CC(C)c1nn2c(=O)cc(COC(=O)c3ccc(NC(=O)C4CCCCC4)cc3)nc2s1,21µM,·,·,?,·
COc1ccc(CCNC(=O)C2CCCN(c3nn4c(=O)cc(C)nc4s3)C2)cc1OC (centres undefined),–,–,–,–,–
CCn1c(=NC(=O)CS(=O)(=O)c2ccc(C)cc2)sc2cccc(OC)c21,16µM,–,–,?,–
CCN(CC)c1ccc(NS(=O)(=O)c2ccc3c(c2)oc(=O)n3C)c(C)c1,?,–,–,25.9µM,–
O=C(CSc1ccccc1F)NC(=O)NC1CCCC1,?,–,–,?,–
Cc1ccc(S(=O)(=O)NCCC(=O)Nc2ccc(Cl)c(Cl)c2)cc1C,?,–,–,–,–
O=C(Cc1ccc(F)cc1)NCCc1csc2nc(-c3ccc(Cl)cc3)nn12,20.6µM,·,·,?,·
O=C(CCC(=O)N1CCN(c2ccc(F)cc2)CC1)N1CCN(c2ccc(F)cc2)CC1,?,–,–,?,–
C=C1C(=O)[C@]23C[C@H]1CCC2[C@@]1(C)C(C[C@@H]3O)[C@](C)(C(=O)O)C[C@H](O)[C@@H]1O (some centres undefined),–,–,–,–,–
CN(C)c1cccc(C(=O)Nc2ccc(N3CCOCC3)cc2)c1,?,–,?,–,–
COc1c(Cl)cc(Cl)cc1C(=O)Nc1ccc(CN2CCCCC2)cc1,16.4µM,–,–,?,–
CCOc1ccc2nc3c(cc2c1)CN(CCCO)C(=NCCOC)S3,15µM,?,–,?,–
Clc1ccc(C2CC(c3ccccc3)Nc3ncnn32)cc1 (centres undefined),–,–,–,?,–
CCOc1ccc(S(=O)(=O)N2CCCCC2)cc1NS(=O)(=O)c1cccs1,–,–,–,–,–
Cc1ccccc1NS(=O)(=O)c1ccc(C(=O)NCCCN2CCCC2=O)cc1,?,–,–,–,–
CN(Cc1ccccc1)c1c([N+](=O)[O-])c(=O)n(C)c2ccccc12,15µM,–,–,?,–

# From PubChem BioAssay
